The whole screen tested about 5,500 compounds, of which about 2,000 (36%) were called active. Another 18% or so got no clear call; they are omitted. No stated cut-off is given here; in the data, active means normalized growth mostly below about 0.91 (no sharp cut-off); inconclusive means no clear call, values can overlap the other calls; inactive means mostly above about 0.92. Some of the results follow.
Experiment: chemical genetic growth profiling, strain panel (AID 1159580);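 further: tested at 20 µM; growth read once vehicle control cultures reached saturation at 30 °C; 1 = growth at the plate median or of vehicle wells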
Conditions: growth OD

Measured: normalized growth

COc1ccccc1N=C(N)SCc1ccccc1
inactive: S. cerevisiae deletion strains, locus YAL013W, strain DEP1, stronger effect = lower value 1.01 | S. cerevisiae deletion strains, locus YBR229C, strain ROT2, stronger effect = lower value 1.01 | S. cerevisiae deletion strains, locus YCL061C, strain MRC1, stronger effect = lower value 1.01 | S. cerevisiae deletion strains, locus YDL101C, strain DUN1, stronger effect = lower value 1 | S. cerevisiae deletion strains, locus YDR150W, strain NUM1, stronger effect = lower value 0.923 | S. cerevisiae deletion strains, locus YEL061C, strain CIN8, stronger effect = lower value 1 | S. cerevisiae deletion strains, locus YGR078C, strain PAC10, stronger effect = lower value 1.01 | S. cerevisiae deletion strains, locus YHR030C, strain SLT2, stronger effect = lower value 1.03 | S. cerevisiae deletion strains, locus YHR087W, strain rtc3, stronger effect = lower value 1.01 | S. cerevisiae deletion strains, locus YJL187C, strain SWE1, stronger effect = lower value 1.01 | S. cerevisiae deletion strains, locus YJR043C, strain POL32, stronger effect = lower value 1.01 | S. cerevisiae deletion strains, locus YJR075W, strain HOC1, stronger effect = lower value 1.01 | S. cerevisiae deletion strains, locus YKL190W, strain CNB1, stronger effect = lower value 1.01 | S. cerevisiae deletion strains, locus YLR039C, strain RIC1, stronger effect = lower value 1.02 | S. cerevisiae deletion strains, locus YLR058C, strain SHM2 (second series), stronger effect = lower value 1.01 | S. cerevisiae deletion strains, locus YLR085C, strain ARP6, stronger effect = lower value 1.03 | S. cerevisiae deletion strains, locus YLR262C, strain YPT6, stronger effect = lower value 0.999 | S. cerevisiae deletion strains, locus YML094W, strain GIM5, stronger effect = lower value 0.988 | S. cerevisiae deletion strains, locus YMR219W, strain ESC1, stronger effect = lower value 1.01 | S. cerevisiae deletion strains, locus YMR263W, strain SAP30, stronger effect = lower value 1.01 | S. cerevisiae deletion strains, locus YMR307W, strain GAS1, stronger effect = lower value 1.06 | S. cerevisiae deletion strains, locus YNL128W, strain TEP1, stronger effect = lower value 1.01 | S. cerevisiae deletion strains, locus YNL153C, strain GIM3, stronger effect = lower value 1 | S. cerevisiae deletion strains, locus YNL298W, strain CLA4 (second series), stronger effect = lower value 0.998 | S. cerevisiae deletion strains, locus YNL322C, strain KRE1, stronger effect = lower value 1.01 | S. cerevisiae deletion strains, locus YNR030W, strain Alg12, stronger effect = lower value 1.02 | S. cerevisiae deletion strains, locus YPL055C, strain LGE1, stronger effect = lower value 0.928 | S. cerevisiae deletion strains, locus YPL241C, strain CIN2, stronger effect = lower value 0.994 | S. cerevisiae deletion strains, locus YPR135W, strain CTF4, stronger effect = lower value 0.962 | S. cerevisiae strains, strain wild type, stronger effect = lower value 1.01

Source: PubChem BioAssay AID1159580 (chemical genetic matrix, 2015)
